Drawing on PubChem BioAssay (NCATS), this text covers Potency and outcome for 17 molecules.

Records with an inconclusive call do not appear. Calls of active or inactive are those of the source. Unless noted, calls follow the shape of the dose curve; as a rule, active = well fitted curve in the direction sought with a large enough effect; inconclusive = small, poorly fitted or top-dose-only effect, or another doubt; inactive = no such curve, though single readings can be large; an effect the other way counts as inactive or inconclusive.

For assay [1], the target named is Cytochrome P450 1A2 (Homo sapiens) (UniProt P05177). Briefly: p450-cyp1a2 (AID 410; calls by dose curve; also: potency is read from the fitted curve at half-maximal effect). Put shortly: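 O-Demethylation of luciferin 6' methyl ether by human CYP1A2 is monitored as luciferase luminescence. Substrate sits at Km (100uM); enzyme is 20nM. Values are scaled to 57 uM furafylline as maximal inhibition.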
Sequence of Cytochrome P450 1A2 (Homo sapiens) (P05177 whole entry, looked up): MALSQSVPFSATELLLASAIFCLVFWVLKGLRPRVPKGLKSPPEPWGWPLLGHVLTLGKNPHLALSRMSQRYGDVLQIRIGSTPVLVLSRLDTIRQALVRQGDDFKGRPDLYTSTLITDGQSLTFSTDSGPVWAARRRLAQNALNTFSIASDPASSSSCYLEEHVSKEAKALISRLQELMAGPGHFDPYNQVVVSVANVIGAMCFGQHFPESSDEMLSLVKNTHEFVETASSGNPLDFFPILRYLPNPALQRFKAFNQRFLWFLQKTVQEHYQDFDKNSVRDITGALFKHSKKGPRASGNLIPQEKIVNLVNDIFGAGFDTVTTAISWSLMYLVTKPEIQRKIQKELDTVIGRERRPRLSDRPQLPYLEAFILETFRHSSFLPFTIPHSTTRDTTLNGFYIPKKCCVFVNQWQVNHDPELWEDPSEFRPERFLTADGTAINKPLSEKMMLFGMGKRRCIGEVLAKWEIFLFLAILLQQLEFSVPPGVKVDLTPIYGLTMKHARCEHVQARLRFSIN
Assay [2] concerns the target Cytochrome P450 2D6 (Homo sapiens) (UniProt P10635). The assay can be described thus: qHTS Assay for Inhibitors and Substrates of Cytochrome P450 2D6 (AID 891). Also: potency is read from the fitted curve at half-maximal effect; nearly all actives have a fitted effect of over 60% in size. Put shortly: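 Luminescent read-out of luciferin formed by 5 nM human CYP2D6 demethylating 30 uM Luciferin-ME EGE (Km level) over 60 min at room temperature after NADPH regeneration addition. Data normalized to full inhibition by 1.43 uM quinidine.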
On the technique in general: In qHTS, concentration-response curves come from the screen itself.

Assay [3] deals with ATP-dependent 6-phosphofructokinase (Trypanosoma brucei brucei) (UniProt O15648). Briefly: qHTS Assay to Find Inhibitors of T. brucei phosphofructokinase: hit validation (AID 492961).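 Also: luminescence reports ADP formed as PFK phosphorylates fructose-6-phosphate with ATP.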 Put shortly:
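In this biochemical qHTS validation, titrated compounds were tested against 1.25 nM PFK with 0.1 mM ATP and 0.5 mM F6P. Percent activity came from controls lacking or containing enzyme.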

In the next assay the test system is 7G8. The assay can be described thus: qHTS profiling for inhibitors of Plasmodium falciparum proliferation (AID 504749). Also: nearly all actives have a fitted effect of over 60% in size. Also: potency is read from the fitted curve at half-maximal effect. Conditions: P. falciparum in erythrocytes, SYBR Green DNA, 72 h; series mostly up to 12.8 µM. The gist of the method: (§1)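 SYBR Green fluorescence of parasite DNA, read after lysis and overnight dark incubation, measured growth over 72 h in erythrocyte culture at 0.3% parasitemia and 2.5% hematocrit. Data normalised to DMSO and 0.29 uM artemisinin, with plate-drift correction.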

A further assay deals with AA1029. The assay is described as above. The note with it: P. falciparum in erythrocytes, SYBR Green DNA, 72 h; series mostly up to 12.8 µM. Put shortly: as §1
For another assay, the system named is CP194. The description is as above. Conditions: P. falciparum in erythrocytes, SYBR Green DNA, 72 h; series mostly up to 12.8 µM. Put shortly: as §1
The next assay relates to CP203. The assay is described as above. The note with it: P. falciparum in erythrocytes, SYBR Green DNA, 72 h; series mostly up to 12.8 µM. The gist of the method: as §1
Another assay has as its system CP211. Described as above. The note with it: P. falciparum in erythrocytes, SYBR Green DNA, 72 h; series mostly up to 12.8 µM. The gist of the method: as §1
In another assay the test system is CP215. Described as above. Conditions: P. falciparum in erythrocytes, SYBR Green DNA, 72 h; series mostly up to 12.8 µM. Put shortly: as §1
In a further assay the test system is CP335. The description is as above. Conditions: P. falciparum in erythrocytes, SYBR Green DNA, 72 h; series mostly up to 12.8 µM. Put shortly:
as §1

Another assay deals with DIV17. The assay is described as above. Conditions: P. falciparum in erythrocytes, SYBR Green DNA, 72 h; series mostly up to 12.8 µM. The gist of the method:
as §1

A further assay deals with GB4. The assay is described as above. The note with it: P. falciparum in erythrocytes, SYBR Green DNA, 72 h; series mostly up to 12.8 µM. Put shortly:
as §1

A further assay concerns P93_24. Described as above. The note with it: P. falciparum in erythrocytes, SYBR Green DNA, 72 h; series mostly up to 12.8 µM. The gist of the method:
as §1

The subject of the next assay is PC26. The description is as above. Conditions: P. falciparum in erythrocytes, SYBR Green DNA, 72 h; series mostly up to 12.8 µM. Put shortly: as §1
Another assay deals with TAB109. The description is as above. Conditions: P. falciparum in erythrocytes, SYBR Green DNA, 72 h; series mostly up to 12.8 µM. Put shortly: as §1
The next assay deals with DFO2036. The assay is described as above. The note with it: P. falciparum in erythrocytes, SYBR Green DNA, 72 h; series mostly up to 12.8 µM. Put shortly: as §1
Assay [4] concerns the target Cytochrome P450 2C9 (Homo sapiens) (UniProt P11712). Briefly: qHTS Assay for Inhibitors and Substrates of Cytochrome P450 2C9 (AID 883). Also: nearly all actives have a fitted effect of over 60% in size. The gist of the method: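 Inhibition of CYP2C9 is scored as loss of luminescence, with 57uM sulphaphenazole defining 100% inhibition. Substrate Luciferin-H is used at 100uM, equal to its KM; enzyme at 10nM in 25mM KPO4, 60 min at 37C with NADPH regeneration.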

In assay [5] the target is Cytochrome P450 3A4 (Homo sapiens) (UniProt P08684). The assay can be described thus: qHTS Assay for Activators of Cytochrome P450 3A4 (AID 885). Also: nearly all actives have a fitted effect of over 65% in size. Put shortly:
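Activators are scored by enhanced luminescence from CYP3A4 conversion of luciferin-PPXE (25uM, equal to KM) to luciferin, after 60 min at RT with an NADPH-regenerating system.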

A short description of assay [6]: Confirmation and Secondary Assay for Modulators of Hemoglobin Beta Chain Splicing at IVS2 654 locus (AID 910).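 Also: HeLa cells stably carrying EGFP split by mutant beta-globin IVS2-654 intron; per-well total GFP intensity by laser scanning cytometry after 2-day treatment.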 The gist of the method: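 Readout: per-well total peak green fluorescence (488 nm ex, 500–520 nm em) from objects 5–250 µm, reflecting correct splicing of an EGFP-654 reporter. Compounds were applied for 2 days at 37 °C to overnight-plated HeLa EGFP-654 cells; controls were DMSO and 500 nM IVS2-654 PNA.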

The nature of assay [7]: Confirmation and Secondary Assay for Modulators of Hemoglobin Beta Chain Splicing at IVS2 705 locus (AID 930).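 Also: HeLa cells stably expressing the EGFP-705 splicing reporter; GFP fluorescence per well restored by corrected splicing of the IVS2-705 intron in EGFP.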 Put shortly:
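Splice-correction reporter: EGFP cDNA split by beta-globin intron 2 bearing the 705 mutation, stably in HeLa. Compound incubation 2 days, 37C; fluorescent objects 5-250 µm summed per well.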

Sequence of ATP-dependent 6-phosphofructokinase (Trypanosoma brucei brucei) (O15648 whole entry, looked up): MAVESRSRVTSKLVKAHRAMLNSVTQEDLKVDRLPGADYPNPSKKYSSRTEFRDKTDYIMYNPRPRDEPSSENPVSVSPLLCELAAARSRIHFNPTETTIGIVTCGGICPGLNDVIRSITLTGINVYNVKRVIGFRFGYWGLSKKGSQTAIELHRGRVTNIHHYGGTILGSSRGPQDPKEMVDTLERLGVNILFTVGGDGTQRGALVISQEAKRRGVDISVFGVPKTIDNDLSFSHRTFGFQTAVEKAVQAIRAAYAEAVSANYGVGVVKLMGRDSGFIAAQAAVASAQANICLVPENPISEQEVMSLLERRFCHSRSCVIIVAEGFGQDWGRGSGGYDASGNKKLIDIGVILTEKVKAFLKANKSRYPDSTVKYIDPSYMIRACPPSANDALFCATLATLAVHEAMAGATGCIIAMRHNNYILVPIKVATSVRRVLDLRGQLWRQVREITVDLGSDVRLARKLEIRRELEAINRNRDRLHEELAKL
Sequence of Cytochrome P450 2D6 (Homo sapiens) (P10635 whole entry, looked up): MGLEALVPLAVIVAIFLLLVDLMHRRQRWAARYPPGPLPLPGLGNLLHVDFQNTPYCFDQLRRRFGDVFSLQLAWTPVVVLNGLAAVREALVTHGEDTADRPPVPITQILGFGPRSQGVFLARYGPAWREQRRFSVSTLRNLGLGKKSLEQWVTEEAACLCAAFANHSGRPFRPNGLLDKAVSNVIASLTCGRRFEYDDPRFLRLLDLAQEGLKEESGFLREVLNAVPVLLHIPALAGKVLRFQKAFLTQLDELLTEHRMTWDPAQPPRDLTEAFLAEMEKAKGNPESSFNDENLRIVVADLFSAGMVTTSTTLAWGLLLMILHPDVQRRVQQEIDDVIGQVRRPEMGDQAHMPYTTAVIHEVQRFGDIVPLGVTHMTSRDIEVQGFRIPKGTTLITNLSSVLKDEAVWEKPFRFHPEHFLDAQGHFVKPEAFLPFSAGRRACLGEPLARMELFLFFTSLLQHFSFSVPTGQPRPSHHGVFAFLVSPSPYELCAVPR
Sequence of Cytochrome P450 3A4 (Homo sapiens) (P08684 whole entry, looked up): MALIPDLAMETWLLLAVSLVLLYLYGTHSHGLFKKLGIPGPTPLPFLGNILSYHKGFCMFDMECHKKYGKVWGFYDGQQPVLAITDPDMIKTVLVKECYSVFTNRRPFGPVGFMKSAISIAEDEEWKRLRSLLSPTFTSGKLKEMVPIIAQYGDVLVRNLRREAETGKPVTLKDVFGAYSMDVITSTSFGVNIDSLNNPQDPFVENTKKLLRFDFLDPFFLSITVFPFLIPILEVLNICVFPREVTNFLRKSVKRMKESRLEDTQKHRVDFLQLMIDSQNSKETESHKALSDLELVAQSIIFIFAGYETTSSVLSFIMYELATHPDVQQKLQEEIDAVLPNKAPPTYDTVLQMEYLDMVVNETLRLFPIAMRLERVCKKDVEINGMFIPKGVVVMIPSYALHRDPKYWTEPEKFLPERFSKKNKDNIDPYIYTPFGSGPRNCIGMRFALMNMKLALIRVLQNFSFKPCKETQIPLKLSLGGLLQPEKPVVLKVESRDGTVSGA
Sequence of Cytochrome P450 2C9 (Homo sapiens) (P11712 whole entry, looked up): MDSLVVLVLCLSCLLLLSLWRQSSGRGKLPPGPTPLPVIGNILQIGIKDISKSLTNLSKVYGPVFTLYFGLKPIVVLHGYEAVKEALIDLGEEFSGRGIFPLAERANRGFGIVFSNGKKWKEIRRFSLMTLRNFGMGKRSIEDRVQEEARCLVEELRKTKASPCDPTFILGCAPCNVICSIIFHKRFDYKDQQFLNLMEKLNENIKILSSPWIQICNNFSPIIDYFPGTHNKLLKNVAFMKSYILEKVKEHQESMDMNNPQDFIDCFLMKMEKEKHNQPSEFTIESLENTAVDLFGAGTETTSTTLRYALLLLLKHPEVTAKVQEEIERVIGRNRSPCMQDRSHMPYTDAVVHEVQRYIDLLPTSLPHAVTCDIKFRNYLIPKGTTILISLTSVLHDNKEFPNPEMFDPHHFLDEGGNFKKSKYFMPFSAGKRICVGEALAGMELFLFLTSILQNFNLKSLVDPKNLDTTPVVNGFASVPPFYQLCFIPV

Consider `CN1CCCN([C@@H](c2ccccc2)c2ccc(Cl)cc2)CC1`, for which the Potency entry in assay [1] is “inactive”. Besides, in [2], the Potency is 0.251 µM (active).

For `CN[C@H]1[C@H](O)[C@@H](O[C@@H]2[C@H](O)[C@@H](O[C@H]3OC(CN)=CC[C@H]3N)[C@@H](N)C[C@H]2N)OC[C@@]1(C)O`, the call in assay [3] was inactive. In addition, the Potency result in the assay with 7G8, with AA1029, in the assay on CP194, in the assay with CP203, in the assay with CP211 and with CP215 was “inactive” each time. Also, the Potency entry with CP335, in the assay on DIV17, in the assay with GB4, in the assay on P93_24, with PC26 and in the assay on TAB109 was “inactive” throughout.

Take `CN1C(=O)C[C@H](c2ccccc2)C1=O`: the molecule was classed as inactive in [3]. The Potency entry with 7G8, with AA1029, in the assay on CP194, in the assay with CP203, in the assay with CP211 and with CP215 was “inactive” each time. Further, the Potency result with CP335, with DFO2036, in the assay on DIV17, in the assay with GB4, with P93_24 and in the assay with PC26 was “inactive” each time. In the assay with TAB109, the Potency is 0.005 µM (active).

Consider `O=C(N/N=C\c1ccc([N+](=O)[O-])o1)c1ccc(O)cc1`, for which, in assay [3], the call was inactive. Further, the Potency in the assay on 7G8 was 0.794 µM (active); in the assay on AA1029 it was 3.98 µM (active); in the assay with CP194, 3.61 µM (active); in the assay on CP203, 5.1 µM (active); in the assay on CP211, 5.73 µM (active); in the assay on CP215 it was 4.55 µM (active). Besides, the Potency in the assay with CP335 was 2.03 µM (active); in the assay on DFO2036, 2.82 µM (active); in the assay with DIV17 it was 2.28 µM (active); with GB4, 1.81 µM (active); in the assay with P93_24, 2.82 µM (active); in the assay with PC26, 5.73 µM (active). Also, the Potency in the assay on TAB109 was 2.24 µM (active).

As to `NC[C@@H]1O[C@H](O[C@H]2[C@H](O)[C@H](O[C@@H]3O[C@H](CO)[C@@H](O)[C@H](N)[C@@H]3O)[C@@H](N)C[C@H]2N)[C@@H](O)[C@H](O)[C@@H]1O`, in [3], the outcome was inactive. Also, the Potency entry in the assay on 7G8, with AA1029, in the assay with CP194, with CP203, in the assay with CP211 and in the assay with CP215 was “inactive” in each case. The Potency entry in the assay on CP335, in the assay on DFO2036, in the assay on DIV17, in the assay on GB4, in the assay on P93_24 and in the assay on PC26 was “inactive” in each case. For the same molecule, the Potency entry with TAB109 is “inactive”.

As for `C[C@@]1(O)CCOC(=O)C1`, the Potency entry in assay [1] and in [4] was “inactive” throughout.

`CC(C)(C)NC(=O)[C@@H]1CC[C@@H]2[C@@H]3CC[C@@H]4NC(=O)C=C[C@@]4(C)[C@H]3CC[C@]21C`: the outcome in [3] was inactive. The Potency result in the assay with AA1029, in the assay with CP194, with CP203, with CP211, in the assay on CP215 and with CP335 was “inactive” in each case. Moreover, the Potency entry with DFO2036, with DIV17, in the assay on GB4, with P93_24, in the assay with PC26 and in the assay on TAB109 was “inactive” in each case.

Consider `CC1=C(C(=O)O)N2C(=O)[C@@H](NC(=O)[C@@H](N)c3ccc(O)cc3)[C@@H]2SC1`, for which the outcome in [3] was inactive. In addition, the Potency result in the assay with 7G8, in the assay with AA1029, in the assay on CP194, in the assay with CP203, in the assay with CP215 and in the assay on CP335 was “inactive” in each case. Further, the Potency entry in the assay on DIV17, in the assay with GB4, in the assay with P93_24, with PC26 and in the assay on TAB109 was “inactive” in each case.

For the molecule `c1ccc2c3c([nH]c2c1)[C@@H]1[C@H]2CC[C@H]([C@H]4CCCN[C@H]42)N1CC3`, the Potency in assay [1] was 15.8 µM (active); in assay [2], 7.94 µM (active).

In the case of `NC[C@@H]1O[C@H](O[C@@H]2[C@H](O[C@@H]3O[C@H](CO)[C@@H](O)[C@@H]3O)[C@@H](O)[C@@H](N)C[C@H]2N)[C@@H](N)[C@H](O)[C@@H]1O`, in assay [3], the molecule was called inactive. Also, the Potency entry in the assay with AA1029, with CP194, in the assay with CP203, with CP211, in the assay with CP335 and in the assay with DFO2036 was “inactive” each time. Besides, the Potency result with DIV17, with GB4, in the assay with P93_24, with PC26 and in the assay on TAB109 was “inactive” each time.

As for `C#C[C@]1(O)CC[C@@H]2[C@H]3CCC4=Cc5oncc5C[C@]4(C)[C@@H]3CC[C@@]21C`, the Potency in [1] was 10 µM (active).

As to `CS(=O)(=O)Nc1cccc(-c2nc(Nc3ccccc3)c3ccccc3n2)c1`, the Potency in assay [1] was 0.794 µM (active). Besides, the Potency entry in assay [5], in assay [6] and in [7] was “inactive” throughout.

On to `CN(C)CCOC(=O)[C@@H](c1ccccc1)C1(O)CCCC1`, for which the Potency entry (in [1]; with 7G8; in the assay with AA1029; with CP194; with CP203; in the assay on CP211) was “inactive” each time. Moreover, the Potency entry with CP215, in the assay on CP335, with DFO2036, with DIV17 and in the assay on TAB109 was “inactive” in each case. For the same molecule, in assay [3], the molecule was classed as inactive.

Consider `NCc1ccccc1CC(=O)N[C@@H]1C(=O)N2C(C(=O)O)=C(CSc3nnnn3CC(=O)O)CS[C@@H]12`, for which the Potency entry (in assay [1]; in the assay on 7G8; in the assay on AA1029; in the assay on CP194; with CP203; in the assay with CP211) was “inactive” in each case. Further, the Potency entry in the assay on CP215, in the assay with CP335, in the assay with DFO2036, with DIV17, in the assay on GB4 and in the assay with P93_24 was “inactive” in each case. In addition, the Potency result in the assay on PC26 and in the assay on TAB109 was “inactive” throughout. Also, the call in assay [3] was inactive.

As to `CNCCC=C1c2ccccc2C=Cc2ccccc21`, the Potency was 6.31 µM (active) in assay [1] and 5.01 µM (active) in assay [2]. Besides, the Potency result in assay [5] is “inactive”.

For `O=C1O[C@@H]([C@@H](O)CO)[C@@H](O)[C@H]1O`, the molecule was called inactive in [3]. Further, the Potency entry with 7G8, in the assay with AA1029, in the assay with CP194, in the assay with CP203, with CP211 and with CP215 was “inactive” in each case. In addition, the Potency result in the assay on CP335, in the assay with DFO2036, with DIV17, with GB4, in the assay on P93_24 and in the assay with PC26 was “inactive” throughout.

Turning to `CC[C@H](Cc1c(I)cc(I)c(N)c1I)C(=O)O`, the Potency in [1] is 12.6 µM (active). For the same molecule, the Potency result in the assay on 7G8, in the assay on AA1029, in the assay on CP194, with CP203, with CP211 and with CP215 was “inactive” in each case. Besides, the Potency entry in the assay with CP335, in the assay on DIV17, in the assay with GB4, in the assay on P93_24, with PC26 and in the assay with TAB109 was “inactive” each time.
